In PubChem BioAssay (NCI):
This is part of a sample that, as a whole, favours compounds with a hit. Of some 79,000 tested, about 15% had one in any assay. Calls of active or inactive are those of the source. Cut-off read from the data, not from the text of the source: active = growth inhibition above about 70%; inactive = the rest.

Tests used:
[1] = NCI Yeast Anticancer Drug Screen. Data for the rad52 strain (AID 147);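 note: 0% = growth of vehicle-treated control cultures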; conditions: S. cerevisiae rad52 mutant growth inhibition, active compounds read high
How it was run: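 Inhibition of yeast growth, referenced to vehicle controls, was the measured output for a strain with defective DNA damage repair.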

[2] = NCI Yeast Anticancer Drug Screen. Data for the wt1 strain (AID 149);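 note: 0% = growth of vehicle-treated wt1 cultures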; conditions: S. cerevisiae wt1 strain (SPY 50644) growth inhibition, active compounds read high
How it was run: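 Yeast wt1 strain exposed to compounds; growth inhibition measured relative to vehicle-treated controls.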

[3] = NCI Yeast Anticancer Drug Screen. Data for the rad50EPP+ strain (AID 151);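 note: 0% = growth of vehicle-treated control cultures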; conditions: S. cerevisiae rad50 mutant strain, active compounds read high
How it was run: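 Genetically defined yeast (rad50EPP+, DNA damage repair alteration) is grown with compound, and inhibition of growth is expressed relative to vehicle-treated controls.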

[4] = NCI Yeast Anticancer Drug Screen. Data for the mgt1 strain (AID 153); conditions: S. cerevisiae mgt1 mutant growth inhibition, active compounds read high
How it was run: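 In the mgt1 strain, test compounds were added and growth inhibition was determined relative to vehicle-treated controls.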

[5] = NCI Yeast Anticancer Drug Screen. Data for the rad50 strain (AID 155);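 note: 0% = growth of vehicle-only cultures of the same strain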; conditions: S. cerevisiae rad50 strain growth inhibition, active compounds read high
How it was run: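 Yeast carrying a defined DNA repair defect were exposed to test compounds, and growth was compared with vehicle-treated controls to give percent inhibition.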

[6] = NCI Yeast Anticancer Drug Screen. Data for the mec2-1 strain (AID 157); conditions: S. cerevisiae mec2-1 strain, active compounds read high
How it was run: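 Each compound was tested on mec2-1 yeast, a strain altered in DNA damage repair or cell cycle control. Growth inhibition is reported relative to vehicle.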

[7] = NCI Yeast Anticancer Drug Screen. Data for the rad14 strain (AID 159);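 note: 0% = growth of vehicle-treated control cultures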; conditions: S. cerevisiae rad14 strain growth inhibition, active compounds read high
How it was run: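 Yeast cells carrying a defined DNA-repair defect were exposed to compounds, and growth inhibition was calculated relative to vehicle-treated control cultures.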

[8] = NCI Yeast Anticancer Drug Screen. Data for the sgs1 mgt1 strain (AID 161);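 note: 0% = growth of cultures given vehicle only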; conditions: S. cerevisiae sgs1 mgt1 strain, active compounds read high
How it was run: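 Read-out: growth inhibition vs vehicle controls. Cells: mutant yeast strain deficient in DNA damage repair.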

[9] = NCI Yeast Anticancer Drug Screen. Data for the CLN2oe strain (AID 163);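 note: 0% = growth of vehicle-only control cultures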; conditions: S. cerevisiae CLN2oe strain, active compounds read high
How it was run: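 First, the altered yeast strain was treated with each compound; second, its growth was measured; finally, inhibition was derived by comparison with vehicle controls.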

[10] = NCI Yeast Anticancer Drug Screen. Data for the cln2 rad14 strain (AID 165);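 note: 0% = growth equal to vehicle treated cultures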; conditions: S. cerevisiae cln2 rad14 strain, active compounds read high
How it was run: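 Test compounds were added to cln2 rad14 yeast cultures; inhibition of growth was then determined by comparison with vehicle treatment.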

[11] = NCI Yeast Anticancer Drug Screen. Data for the bub3 strain (AID 167); conditions: S. cerevisiae bub3 mutant strain, active compounds read high
How it was run: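 Compounds were applied to a genetically altered yeast strain carrying a cell-cycle control defect. Growth inhibition was scored against vehicle-treated controls.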

[12] = NCI Yeast Anticancer Drug Screen. Data for the wt2 strain (AID 169);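 note: 0% = growth of vehicle-treated yeast cultures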; conditions: S. cerevisiae wt2 strain growth inhibition, active compounds read high
How it was run: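 The panel's yeast strains carry defined changes in DNA repair or cell cycle genes. Each strain is grown with compound, and growth loss is scored relative to vehicle.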

[13] = NCI Yeast Anticancer Drug Screen. Data for the mlh1 strain (AID 171);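 note: 0% = growth of vehicle-treated control cultures of the same strain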; conditions: S. cerevisiae mlh1 strain growth inhibition, active compounds read high
How it was run: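 Inhibition values reflect reduced yeast growth in the presence of compound, referenced to vehicle controls, using a strain chosen for its alteration in DNA repair or cell cycle control.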

[14] = NCI Yeast Anticancer Drug Screen. Data for the sgs1 strain (AID 173);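 note: 0% = growth of vehicle-only control cultures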; conditions: S. cerevisiae sgs1 mutant, active compounds read high
How it was run: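 Vehicle-treated cultures served as reference for growth inhibition of a yeast strain altered in DNA damage repair or cell cycle control after compound exposure.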

[15] = NCI Yeast Anticancer Drug Screen. Data for the mlh1 rad18 strain (AID 175); conditions: S. cerevisiae mlh1 rad18 strain growth inhibition, active compounds read high
How it was run: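 Inhibition values reflect reduced growth of mutant yeast versus vehicle-treated controls following compound exposure; the mutations affect DNA damage repair.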

[16] = NCI Yeast Anticancer Drug Screen. Data for the rad18 strain (AID 177); conditions: S. cerevisiae rad18 mutant growth inhibition, active compounds read high
How it was run: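 Steps: expose repair-mutant yeast to compound; measure growth; express as inhibition relative to vehicle control.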

[17] = at 5.0 µM (retest, dose inferred, filed as 0.5)
[18] = at 50.0 µM (retest, dose inferred, filed as 5.0)

Measured: growth inhibition

COc1cccc2c1C(=O)c1c(O)c3c(c(O)c1C2=O)C[C@@](O)(C(C)=O)C[C@@H]3OC1CC(OC(C)=O)C(OC(C)=O)C(C)O1 (stereo partly specified)
active: [5]; [18] 76% | [8]; [17] 98% | [8]; [18] 96% | [8]; at 50.0 µM 77% | [10]; [17] 96% | [10]; [18] 97% | [11]; [17] 98% | [11]; [18] 97% | [11]; at 50.0 µM 75.7% | [15]; at 50.0 µM 82.7%
inactive: [1]; at 1.2 µM -12% | [1]; at 3.7 µM -7% | [1]; at 11.0 µM 37% | [1]; at 33.0 µM 48% | [1]; at 100.0 µM 40% | [2]; at 1.2 µM -26% | [2]; at 3.7 µM -43% | [2]; at 11.0 µM -46% | [2]; at 33.0 µM -24% | [2]; at 100.0 µM -28% | [3]; at 1.2 µM -11% | [3]; at 3.7 µM -16% | [3]; at 11.0 µM -7% | [3]; at 33.0 µM 7% | [3]; at 100.0 µM 36% | [4]; at 1.2 µM -41% | [4]; at 3.7 µM -51% | [4]; at 11.0 µM -33% | [4]; at 33.0 µM -22% | [4]; at 100.0 µM -11% | [5]; at 1.2 µM -40% | [5]; at 3.7 µM -11% | [5]; [17] 22% | [5]; at 11.0 µM 39% | [5]; at 33.0 µM 51% | [5]; at 50.0 µM 56.2% | [5]; at 100.0 µM 47% | [6]; at 1.2 µM -64% | [6]; at 3.7 µM -46% | [6]; [17] 13% | [6]; at 11.0 µM -34% | [6]; at 33.0 µM -25% | [6]; [18] 41% | [6]; at 50.0 µM 60% | [6]; at 100.0 µM 1% | [7]; at 1.2 µM -35% | [7]; at 3.7 µM -3% | [7]; at 11.0 µM -6% | [7]; at 33.0 µM 10% | [7]; at 100.0 µM 29% | [9]; at 1.2 µM 3% | [9]; at 3.7 µM -2% | [9]; at 11.0 µM 12% | [9]; at 33.0 µM 11% | [9]; at 100.0 µM 19% | [10]; at 50.0 µM 17.3% | [11]; at 1.2 µM -54% | [11]; at 3.7 µM -38% | [11]; at 11.0 µM -50% | [11]; at 33.0 µM -35% | [11]; at 100.0 µM -4% | [12]; at 1.2 µM -23% | [12]; at 3.7 µM -18% | [12]; at 11.0 µM -2% | [12]; at 33.0 µM 0% | [12]; at 100.0 µM 12% | [13]; at 1.2 µM -41% | [13]; at 3.7 µM -37% | [13]; at 11.0 µM -30% | [13]; at 33.0 µM -8% | [13]; at 100.0 µM 18% | [14]; at 1.2 µM -17% | [14]; at 3.7 µM -23% | [14]; at 11.0 µM -14% | [14]; at 33.0 µM -3% | [14]; at 100.0 µM -9% | [15]; [17] 23% | [15]; [18] 62% | [16]; at 1.2 µM -28% | [16]; at 3.7 µM -29% | [16]; at 11.0 µM -16% | [16]; at 33.0 µM -5% | [16]; at 100.0 µM -1%

COC(=O)Nc1cn2ccc(C(Cl)=C(Cl)Cl)cc2n1
active: [15]; [18] 78%
inactive: [1]; at 1.2 µM -12% | [1]; at 3.7 µM -17% | [1]; at 11.0 µM -21% | [1]; at 33.0 µM -33% | [1]; at 100.0 µM -16% | [2]; at 1.2 µM -16% | [2]; at 3.7 µM -21% | [2]; at 11.0 µM -33% | [2]; at 33.0 µM -29% | [2]; at 100.0 µM -33% | [3]; at 1.2 µM -27% | [3]; at 3.7 µM -19% | [3]; at 11.0 µM -32% | [3]; at 33.0 µM -27% | [3]; at 100.0 µM -28% | [4]; at 1.2 µM -21% | [4]; at 3.7 µM -17% | [4]; at 11.0 µM -29% | [4]; at 33.0 µM -24% | [4]; at 100.0 µM -22% | [5]; at 1.2 µM -22% | [5]; at 3.7 µM -32% | [5]; [17] 21% | [5]; at 11.0 µM -35% | [5]; at 33.0 µM -36% | [5]; [18] 29% | [5]; at 50.0 µM -4.2% | [5]; at 100.0 µM -32% | [6]; at 1.2 µM 4% | [6]; at 3.7 µM -5% | [6]; [17] 17% | [6]; at 11.0 µM 5% | [6]; at 33.0 µM 3% | [6]; [18] 15% | [6]; at 50.0 µM -9.5% | [6]; at 100.0 µM -4% | [7]; at 1.2 µM 18% | [7]; at 3.7 µM -11% | [7]; at 11.0 µM 1% | [7]; at 33.0 µM -13% | [7]; at 100.0 µM -17% | [8]; [17] 28% | [8]; [18] 40% | [8]; at 50.0 µM -27.6% | [9]; at 1.2 µM 42% | [9]; at 3.7 µM 27% | [9]; at 11.0 µM 35% | [9]; at 33.0 µM 21% | [9]; at 100.0 µM 18% | [10]; [17] 7% | [10]; [18] 21% | [10]; at 50.0 µM -5.65% | [11]; at 1.2 µM -8% | [11]; at 3.7 µM -14% | [11]; [17] 24% | [11]; at 11.0 µM -28% | [11]; at 33.0 µM -21% | [11]; [18] 29% | [11]; at 50.0 µM -24.1% | [11]; at 100.0 µM -20% | [12]; at 1.2 µM -40% | [12]; at 3.7 µM -33% | [12]; at 11.0 µM -50% | [12]; at 33.0 µM -49% | [12]; at 100.0 µM -53% | [13]; at 1.2 µM 29% | [13]; at 3.7 µM 23% | [13]; at 11.0 µM 14% | [13]; at 33.0 µM 10% | [13]; at 100.0 µM 12% | [14]; at 1.2 µM 6% | [14]; at 3.7 µM 2% | [14]; at 11.0 µM -18% | [14]; at 33.0 µM -16% | [14]; at 100.0 µM -11% | [15]; [17] 65% | [15]; at 50.0 µM -12.5% | [16]; at 1.2 µM -16% | [16]; at 3.7 µM -22% | [16]; at 11.0 µM -13% | [16]; at 33.0 µM -39% | [16]; at 100.0 µM -46%

NC1=NNC2(C(N)=N1)c1ccccc1-c1ccccc12
active: [1]; at 100.0 µM 96% | [2]; at 100.0 µM 97% | [3]; at 100.0 µM 76% | [4]; at 100.0 µM 98% | [5]; [18] 93% | [5]; at 50.0 µM 86.2% | [5]; at 100.0 µM 94%
inactive: [1]; at 1.2 µM -18% | [1]; at 3.7 µM -14% | [1]; at 11.0 µM -16% | [1]; at 33.0 µM 16% | [2]; at 1.2 µM 4% | [2]; at 3.7 µM 3% | [2]; at 11.0 µM -4% | [2]; at 33.0 µM 12% | [3]; at 1.2 µM 3% | [3]; at 3.7 µM 7% | [3]; at 11.0 µM 2% | [3]; at 33.0 µM 44% | [4]; at 1.2 µM 12% | [4]; at 3.7 µM 6% | [4]; at 11.0 µM 3% | [4]; at 33.0 µM 30% | [5]; at 1.2 µM -7% | [5]; at 3.7 µM -12% | [5]; [17] -32% | [5]; at 11.0 µM -9% | [5]; at 33.0 µM 32% | [6]; at 1.2 µM 11% | [6]; at 3.7 µM 12%
